According to PubChem BioAssay AID492989 (National Center for Advancing Translational Sciences (NCATS), 2010):
Activity calls are given as the source filed them.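 Rule for the calls: active = clear inhibition seen at one or more tested concentrations; inactive = basal response, no inhibition.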

The molecules below were run against Tyrosyl-DNA phosphodiesterase 1 (Homo sapiens) (UniProt Q9NUW8) (assay: Gel-Based Assay for Inhibitors of Tyrosyl-DNA Phosphodiesterase (TDP1)). Conditions: recombinant TDP1, 32P-DNA substrate gel cleavage.
Tyrosyl-DNA phosphodiesterase 1 (Homo sapiens), sequence (Q9NUW8 whole entry, looked up): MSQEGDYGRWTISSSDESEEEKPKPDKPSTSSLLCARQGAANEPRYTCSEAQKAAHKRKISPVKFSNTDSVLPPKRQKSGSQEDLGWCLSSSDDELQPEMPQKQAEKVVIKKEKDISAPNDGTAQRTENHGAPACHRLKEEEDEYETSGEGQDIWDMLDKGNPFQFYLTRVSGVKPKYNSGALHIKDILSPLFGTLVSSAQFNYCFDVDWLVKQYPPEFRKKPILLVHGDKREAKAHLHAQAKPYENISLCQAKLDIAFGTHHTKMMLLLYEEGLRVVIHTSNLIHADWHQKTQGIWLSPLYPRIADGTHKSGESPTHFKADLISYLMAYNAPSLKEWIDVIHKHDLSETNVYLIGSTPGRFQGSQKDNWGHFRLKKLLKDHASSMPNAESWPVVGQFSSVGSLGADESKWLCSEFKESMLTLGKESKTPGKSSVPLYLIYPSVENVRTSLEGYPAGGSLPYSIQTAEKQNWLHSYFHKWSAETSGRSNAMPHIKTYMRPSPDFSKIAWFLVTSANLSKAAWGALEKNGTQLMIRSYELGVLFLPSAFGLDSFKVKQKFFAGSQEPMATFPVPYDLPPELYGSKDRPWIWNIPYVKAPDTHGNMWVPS
From the text: Assay Overview: Human tyrosyl-DNA phosphodiesterase I (Tdp1) is a rational anticancer target because this enzyme is involved in the repair of DNA lesions created by the trapping of human DNA topoisomerase I (Top1) following treatment by anticancer agents such as camptothecins. Recombinant Tdp1 was expressed and purified from E. coli in the laboratory (Anthony et al, Nucleic Acids Research, 2007, Vol. 35, 4474-4484). See below for assay protocol. NIH Molecular Libraries Probe Production Network [MLPCN] NIH Chemical Genomics Center [NCGC] Assay Provider: Yves Pommier and Christophe Marchand, National Cancer Institute
5'-32P-labeled DNA substrate (1 nmol/L; N14Y; 5'-GATCTAAAAGACTT-pY-3') was incubated with 0.2 nmol/L recombinant Tdp1 in the absence or presence of inhibitor for 15 min at room temperature in an assay buffer containing 1X PBS, pH 7.4, 80 mmol/L KCl and 0.01% Tween-20. Reactions were terminated by the addition of 1 volume of gel loading buffer [99.5% (v/v) formamide, 5 mmol/L EDTA, 0.01% (w/v) xylene cyanol, and 0.01% (w/v) bromophenol blue]. Samples were subjected to a 16% denaturing PAGE and gels were exposed after drying to a PhosphorImager screen (GE Healthcare). Gel images were scanned using a Typhoon 8600 (GE Healthcare) and densitometric analyses were performed using the ImageQuant software (GE Healthcare).
With `CN(C)c1ccc2c(=O)n3nc(Nc4ccc5c(c4)CCC5)sc3nc2c1` the outcome was “inactive”.
`Cc1cccc(Nc2nn3c(=O)c4ccccc4nc3s2)c1` was tested, and the Potency was 10 µM (active).
With `O=c1c2ccc(Br)cc2nc2sc(Nc3ccc4c(c3)CCC4)nn12` the Potency was 1.1 µM (active).
For `COc1ccc2c(=O)n3nc(Nc4ccc5c(c4)CCC5)sc3nc2c1`, the Potency was 11 µM (active).
With `O=c1c2ccccc2nc2sc(Nc3cccc(Cl)c3)nn12` the Potency was 7.4 µM (active).
In the case of `O=c1c2ccccc2nc2sc(Nc3ccccc3)nn12`, the Potency is reported as 100 µM (active).
`O=c1c2ccccc2nc2sc(Nc3cccc(C(F)(F)F)c3)nn12` was tested, and the outcome was “inactive”.
For `CN1CCN(c2cccc(Nc3nn4c(=O)c5ccccc5nc4s3)c2)CC1`, the outcome was “inactive”.
With `CC(C)N1Cc2ccc(Nc3nn4c(=O)c5ccccc5nc4s3)cc2C1` the Potency was 22 µM (active).
With `O=c1c2ccccc2nc2sc(Nc3cccc4ccccc34)nn12` the Potency was 14 µM (active).
`Nc1ccc2c(=O)n3nc(Nc4ccc5c(c4)CCC5)sc3nc2c1` was tested, and the outcome was “inactive”.
In the case of `CN(c1ccc2c(c1)CCC2)c1nn2c(=O)c3ccccc3nc2s1`, the outcome is reported as “inactive”.
With `CCc1cccc(Nc2nn3c(=O)c4ccccc4nc3s2)c1` the outcome was “inactive”.
For `O=c1c2ccc([N+](=O)[O-])cc2nc2sc(Nc3ccc4c(c3)CCC4)nn12`, the Potency was 37 µM (active).
For `Cc1ccc(Nc2nn3c(=O)c4ccccc4nc3s2)cc1C`, the Potency was 10 µM (active).
For `O=c1c2ccccc2nc2sc(Nc3cccc(-c4ccncc4)c3)nn12`, the Potency was 11 µM (active).
For `O=c1c2ccccc2nc2sc(Nc3ccc(F)cc3)nn12`, the outcome was “inactive”.
For `O=c1c2ccccc2nc2sc(Nc3ccc(Br)cc3)nn12`, the outcome was “inactive”.
In the case of `O=c1c2ccc(C(F)(F)F)cc2nc2sc(Nc3ccc4c(c3)CCC4)nn12`, the Potency is reported as 12 µM (active).
`COc1cccc(Nc2nn3c(=O)c4ccccc4nc3s2)c1` was tested, and the Potency was 100 µM (active).
With `O=c1c2ccccc2nc2sc(Nc3ccc4c(c3)OCO4)nn12` the Potency was 12 µM (active).
With `O=c1c2ccccc2nc2sc(Nc3cccc(Br)c3)nn12` the outcome was “inactive”.
With `O=c1c2ccccc2nc2sc(Nc3ccc4c(c3)CNC4)nn12` the Potency was 100 µM (active).
For `CC(C)(C)NS(=O)(=O)c1cccc(Nc2nn3c(=O)c4ccccc4nc3s2)c1`, the Potency was 34 µM (active).
With `O=c1c2ccccc2nc2sc(Nc3ccc4c(c3)CCC4)nn12` the Potency was 2.5 µM (active).
